A short description of test [1]: rapamycin-like changes in RPL19A-GFP expression – cell-based, S. cerevisiae, multiplex flow cytometry, primary screen (AID 1862; in the data active means percent of DMSO control GFP below about 86%;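 further: lower values mimic rapamycin by blocking the RPL19A rise seen in DMSO cells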). Particulars: S. cerevisiae RPL19A-GFP strain, flow cytometry fluorescence, 3 h; at 10 µM; stronger effect = lower value.
The nature of test [2]: TOR pathway GLN3 branch reporter MEP2-GFP changes – S. cerevisiae, multiplex flow cytometry, primary screen (AID 1867;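 active means GFP response, as percent of the DMSO control, above the screen-wide mean plus 3 SD, about 139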;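 further: median GFP channel fluorescence of barcode-gated MEP2-GFP cells measured by flow cytometry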). Particulars: S. cerevisiae MEP2-GFP strain, 3 h, at 10 µM, stronger effect = higher value, 100% means same as DMSO wells.
A short description of test [3]: TOR pathway RTG branch CIT2 reporter changes – S. cerevisiae, GFP fusion, multiplex flow cytometry, primary screen (AID 1870;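 active means percent response above a set limit, the screen-wide mean plus 3 SD, cut at about 130% in these data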;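 further: barcoded CIT2-GFP strain pooled with four other GFP strains with rapamycin as positive control; median GFP fluorescence per well over plate mean of DMSO wells so 100% = DMSO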). The conditions noted are these: S. cerevisiae CIT2-GFP expression, 3 h, at 10 µM, stronger effect = higher value.
Test [4] is described as follows: TOR pathway LAP4-GFP level changes – S. cerevisiae, multiplex flow cytometry, primary screen (AID 1873;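 active means GFP signal, as percent of the solvent control, above the screen mean plus 3 SD, about 149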). Particulars: S. cerevisiae LAP4-GFP expression, 3 h, at 10 µM, stronger effect = higher value.
Test [5] can be described thus: yeast AGP1-GFP level changes, GLN3 branch – cell-based, multiplex flow cytometry, S. cerevisiae, primary screen (AID 1887;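 active means GFP signal above the screen-wide mean plus 3 SD, that is over about 124.5% of the solvent control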;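 further: AGP1-GFP fusion strain of S. cerevisiae within a five-strain barcoded multiplex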). Particulars: 3 h, at 10 µM, stronger effect = higher value.
The nature of test [6]: hit retest on RPL19A-GFP reporter strain – cell-based, S. cerevisiae, flow cytometry, cherry picks, mother/daughter gates, confirmation (AID 2270;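 active means GFP response below 50% of the DMSO control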). Particulars: 3 h, at 10 µM, stronger effect = lower value, 100 = same GFP as DMSO wells.
The nature of test [7]: yeast TOR pathway reporter LAP4-GFP change – cell-based, cherry picks, flow cytometry, mother/daughter gates, confirmation (AID 2271;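 active means GFP response above 150% of the DMSO control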;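 further: ratio of sample to DMSO plate mean so 100% equals DMSO level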). Particulars: S. cerevisiae LAP4-GFP strain, 3 h, at 10 µM, stronger effect = higher value, 100 means same as DMSO control.
Test [8] in a line: TOR pathway reporter MEP2-GFP, retest of hits – S. cerevisiae, flow cytometry GFP, cherry picks, confirmation (AID 2272).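 Further: ratio of well signal to plate DMSO mean so 100% equals DMSO level.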 The conditions noted are these: S. cerevisiae MEP2-GFP strain, 3 h, at 10 µM, stronger effect = higher value.
Test [9] can be described thus: TOR pathway CIT2 reporter hit retest – S. cerevisiae, GFP fusion, cherry picks, mother/daughter gates, confirmation (AID 2274;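 active means GFP response above 150% of the DMSO level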). The conditions noted are these: S. cerevisiae CIT2-GFP strain, flow cytometry, 3 h, at 10 µM, stronger effect = higher value.
Test [10] is described as follows: reduced mouse 2C T cell binding to pMHC/ICAM-1 vesicles – MLPCN validation set, flow cytometry, LFA-1/ICAM-1 modulator project, pilot screen (AID 2523;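 active means response below a set limit, under 55% cells CD8-positive and vesicle-bound, and CD8 cells' 90th-percentile brightness under 279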;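 on vesicle binding response: mean PE anti-B7-1 fluorescence of CD8+ cells relative to row control; 100% = QL9-loaded vesicles with DMSO vehicle in the same plate row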). The conditions noted are these: 2C mouse CD8+ T cells, at 7 µM, stronger effect = lower value; double positive events: measured here: CD8+/vesicle+ event percentage.
For test [11], the target named is Regulator of G-protein signaling 16 (Homo sapiens) (UniProt O15492). Briefly: small molecules altering RGS protein interactions with GNAO1 – biochemical, multiplexed beads, flow cytometry, RGS4/7/8/16/19, primary screen (AID 1504).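 Further: fluorescently labeled Galpha-o bound to GDP with aluminium fluoride binding biotinylated RGS beads.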 Particulars: multiplexed bead flow cytometry, measured here: RGS16 interaction, at 10 µM.
Test [12] deals with Regulator of G-protein signaling 19 (Homo sapiens) (UniProt P49795). Described as above. Particulars: multiplexed bead flow cytometry, measured here: RGS19 interaction, at 10 µM.
The target in test [13] is Regulator of G-protein signaling 7 (Homo sapiens) (UniProt P49802). Described as above. Particulars: multiplexed bead flow cytometry, measured here: RGS7 interaction, at 10 µM.
Test [14] concerns the target Regulator of G-protein signaling 8 (Homo sapiens) (UniProt P57771). The test is described as above. Particulars: multiplexed bead flow cytometry, measured here: RGS8 interaction, at 10 µM.
Test [15] is described as follows: interference with biotin-avidin bead interaction – biochemical, flow cytometry, bead-based, counter-screen for RGS protein interaction modulators (AID 1783;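 active means inhibition above 50%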;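 further: median green fluorescence of gated singlet beads compared with DMSO control wells; 0% = DMSO wells and 100% = complete loss of bead fluorescence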). The conditions noted are these: streptavidin beads, fluorescein-biotin binding; at 10 µM, stronger effect = higher value.
Test [16] has as its target Guanine nucleotide-binding protein G(o) subunit alpha (Homo sapiens) (UniProt P09471). Briefly: retest of RGS8-Galphao interaction hits – biochemical, multiplexed bead flow cytometry, single concentration, confirmation (AID 1836; in the data active means binding response below about 72% or above about 130%; inactive means in between;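 further: Galphao activated as GDP AlF4 complex before binding bead RGS8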). Particulars: bead-based flow cytometry RGS8-Galphao binding, fluorescence; at 10 µM; actives lie on both sides.
For test [17] the target is unchanged. Briefly: retest of RGS7-Galphao interaction hits – biochemical, multiplexed bead flow cytometry, single concentration, confirmation (AID 1837; in the data active means response below about 75% or above about 130%; inactive means in between;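 further: fluorescent Galphao activated with GDP and aluminum fluoride binding bead-coupled RGS7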). Particulars: bead-based flow cytometry RGS7-Galphao binding; at 10 µM; actives lie on both sides.
Test [18] deals with Regulator of G-protein signaling 16 (Homo sapiens) + Guanine nucleotide-binding protein G(o) subunit alpha (Homo sapiens) (UniProt O15492+P09471). In words: RGS16 and Galphao interaction regulators – biochemical, single concentration, multiplexed bead flow cytometry, confirmation (AID 1838; in the data active means response below about 74% or above about 130%; inactive means in between;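 further: Galphao activated as the GDP aluminium fluoride complex binding bead-coupled RGS16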). Particulars: bead-based flow cytometry, at 10 µM, actives lie on both sides.
Sequence of Regulator of G-protein signaling 16 (Homo sapiens) + Guanine nucleotide-binding protein G(o) subunit alpha (Homo sapiens) (O15492 whole entry, looked up): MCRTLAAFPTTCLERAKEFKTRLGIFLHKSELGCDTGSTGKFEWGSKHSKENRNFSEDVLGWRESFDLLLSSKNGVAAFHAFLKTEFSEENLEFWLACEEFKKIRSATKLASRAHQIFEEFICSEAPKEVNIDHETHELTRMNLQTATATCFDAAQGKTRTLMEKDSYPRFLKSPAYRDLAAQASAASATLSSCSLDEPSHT
Sequence of Regulator of G-protein signaling 16 (Homo sapiens) + Guanine nucleotide-binding protein G(o) subunit alpha (Homo sapiens) (P09471 whole entry, looked up): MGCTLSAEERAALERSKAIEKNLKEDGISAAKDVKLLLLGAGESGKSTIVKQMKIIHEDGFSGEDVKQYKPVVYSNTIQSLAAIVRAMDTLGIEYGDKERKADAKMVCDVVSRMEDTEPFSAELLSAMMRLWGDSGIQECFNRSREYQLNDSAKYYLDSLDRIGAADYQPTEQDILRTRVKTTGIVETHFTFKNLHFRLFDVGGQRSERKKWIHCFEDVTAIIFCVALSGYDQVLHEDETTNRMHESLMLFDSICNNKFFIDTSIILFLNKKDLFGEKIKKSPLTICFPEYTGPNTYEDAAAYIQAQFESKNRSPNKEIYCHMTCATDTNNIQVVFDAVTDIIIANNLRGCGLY
For test [19], the target named is Guanine nucleotide-binding protein G(o) subunit alpha (Homo sapiens) (UniProt P09471). Briefly: RGS4 and Galphao interaction regulators – biochemical, single concentration, multiplexed bead flow cytometry, confirmation (AID 1840; in the data active means binding response below about 74% or above about 130%; inactive means in between). Particulars: at 10 µM, actives lie on both sides.
Sequence of Guanine nucleotide-binding protein G(o) subunit alpha (Homo sapiens) (P09471 whole entry, looked up): as above
Test [20] deals with Guanine nucleotide-binding protein G(o) subunit alpha (Homo sapiens) + Regulator of G-protein signaling 19 (Homo sapiens) (UniProt P09471+P49795). Briefly: RGS19 interaction with Gαo, hit retest – biochemical, single point, multiplexed bead flow cytometry, confirmation (AID 1841; in the data active means response below about 50% or above about 160%; inactive means in between;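 further: 100% = no compound control and 0% = blank background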). The conditions noted are these: bead-based flow cytometry RGS19-Galphao binding; at 10 µM; actives lie on both sides.
Sequence of Guanine nucleotide-binding protein G(o) subunit alpha (Homo sapiens) + Regulator of G-protein signaling 19 (Homo sapiens) (P09471 whole entry, looked up): as above
Sequence of Guanine nucleotide-binding protein G(o) subunit alpha (Homo sapiens) + Regulator of G-protein signaling 19 (Homo sapiens) (P49795 whole entry, looked up): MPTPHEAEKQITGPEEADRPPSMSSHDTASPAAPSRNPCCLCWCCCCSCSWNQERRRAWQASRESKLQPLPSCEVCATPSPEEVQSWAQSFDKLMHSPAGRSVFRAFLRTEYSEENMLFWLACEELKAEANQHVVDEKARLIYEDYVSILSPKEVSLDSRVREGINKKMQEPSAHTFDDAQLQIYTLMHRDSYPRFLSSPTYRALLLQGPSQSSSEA

Setting [21] is: measured here: daughter cell gate.
Where [22] appears, read: measured here: mother cell gate.
[23] abbreviates: measured here: daughter cell gate response.
[24] abbreviates: measured here: mother cell gate response.

Records with an inconclusive call do not appear. The list shows a part of the results. Calls of active or inactive are those of the source.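 How the source made its calls, unless noted: active means GFP response above 150% of the DMSO control; inconclusive means Fewer than 70 cells counted for a yeast strain; inactive means the rest.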

`c1cnc2c(c1)ccc1cccnc12`: the percent of DMSO control GFP in [1] is 98.9% (inactive). The GFP response vs DMSO in test [2] is 107% (inactive); in test [4], 174% (active); in test [6], 101% (inactive); in test [6] (setting [21]), 100%; in [6] (setting [22]) it was 100%; in [8] it was 112% (inactive). In addition, the percent response of DMSO control in test [3] was 96.4% (inactive). Further, the GFP response, % of DMSO in test [5] was 117% (inactive); in test [9], 111% (inactive); in test [9] (setting [21]), 117%; in test [9] (setting [22]), 107%. Also, the GFP response relative to DMSO was 116% (inactive) in [7], 116% in [7] (setting [23]) and 117% in test [7] (setting [24]). The double positive events in test [10] is 59.5%. In test [10], the vesicle binding response was 192% (inactive).
In the case of `C[C@]12CC[C@H]3[C@@H](CCC4=CC(=O)CC[C@@]43C)[C@@H]1CC[C@@H]2C(=O)CO`, the percent of DMSO control GFP in test [1] is 93.7% (inactive). In addition, the GFP response vs DMSO is 119% (inactive) in [2]; 84.7% (inactive) in test [4]; 97.8% (inactive) in test [6]; 95.3% in test [6] (setting [21]); 98.4% in test [6] (setting [22]); 93.5% (inactive) in [8]. Also, the percent response of DMSO control in [3] is 102% (inactive). The GFP response, % of DMSO in test [5] was 84.3% (inactive); in test [9], 91.3% (inactive); in test [9] (setting [21]), 89.9%; in test [9] (setting [22]) it was 91.2%. The GFP response relative to DMSO in test [7] was 107% (inactive); in [7] (setting [23]), 106%; in test [7] (setting [24]), 106%. In [10], this molecule registered a double positive events of 56.7%. Moreover, the vesicle binding response in test [10] was 201% (inactive).
Regarding `CC(=O)Nc1nc(N(C)C)nc(N(C)C)n1`, the RGS16–Galpha-o binding response in [11] worked out at 28%. Also, the RGS19–Galpha-o binding response in test [12] came out at 162%. In test [13], the RGS7–Galpha-o binding response is -0.2%. This molecule came in with an RGS8–Galpha-o binding response in [14] of 25.1%. The inhibition in test [15] was 3.9% (inactive). For the same molecule, the binding response (% of control) in [16] was 100% (inactive); in test [19] it was 104% (inactive). Moreover, the values for the response (percent of control binding) in test [17] and in test [20] were 103% (inactive) and 109% (inactive), respectively. Also, the response (% of control binding) in test [18] is 104% (inactive).
Turning to `Cc1ncoc1C(=O)NCCC(c1ccccc1)c1ccccc1`, the inhibition in test [15] was 0.1% (inactive). Moreover, the binding response (% of control) in [16] is 101% (inactive); in test [19] it was 103% (inactive). Moreover, the response (percent of control binding) in [17] was 110% (inactive); in test [20], 111% (inactive). Further, the response (% of control binding) in [18] is 101% (inactive).
In the case of `Cc1ccc(S(=O)(=O)NCC(=O)OCC(=O)N2CCc3ccccc32)cc1`, in [11], the RGS16–Galpha-o binding response worked out at 604%. Moreover, in test [12], the RGS19–Galpha-o binding response was determined as 93.8%. Further, the RGS7–Galpha-o binding response in test [13] stood at 139%. Moreover, the RGS8–Galpha-o binding response in test [14] amounted to 117%. The inhibition in [15] was -1.7% (inactive). Besides, the binding response (% of control) in [16] is 102% (inactive); in test [19], 99.7% (inactive). For the same molecule, the response (percent of control binding) is 99.5% (inactive) in test [17] and 97.4% (inactive) in test [20]. The response (% of control binding) in test [18] was 98.9% (inactive).
As to `CN/C(=C/[N+](=O)[O-])NCCSCc1ccc(CN(C)C)o1`, the percent of DMSO control GFP in test [1] was 91.7% (inactive). In addition, the GFP response vs DMSO was 150% (active) in test [2]; 83.6% (inactive) in test [4]; 100% (inactive) in [6]; 101% in test [6] (setting [21]); 99.2% in test [6] (setting [22]); 107% (inactive) in [8]. In addition, the percent response of DMSO control in test [3] is 108% (inactive). For the same molecule, the GFP response, % of DMSO in test [5] is 87.7% (inactive); in test [9], 101% (inactive); in test [9] (setting [21]), 105%; in test [9] (setting [22]) it was 99.7%. For the same molecule, the GFP response relative to DMSO in test [7] is 97.9% (inactive); in test [7] (setting [23]), 97.6%; in test [7] (setting [24]) it was 96.1%. In test [10], the double positive events was found to be 64.5%. For the same molecule, the vesicle binding response in test [10] is 123% (inactive).
Turning to `C[C@H]1C[C@@H]2[C@H]([C@@H](O)C[C@@]3(C)[C@H]2CC[C@]3(O)C(=O)CO)[C@@]2(C)C=CC(=O)C=C12`, in [1], the percent of DMSO control GFP is 85.8% (active). For the same molecule, the GFP response vs DMSO in test [2] is 145% (active); in [4], 80.3% (inactive); in test [6], 96.6% (inactive); in [6] (setting [21]), 96.6%; in test [6] (setting [22]), 96.6%; in [8] it was 105% (inactive). Further, the percent response of DMSO control in test [3] was 93.9% (inactive). For the same molecule, the GFP response, % of DMSO was 83.6% (inactive) in test [5], 99.7% (inactive) in test [9], 99.1% in [9] (setting [21]) and 98.5% in [9] (setting [22]). Further, the values for the GFP response relative to DMSO in test [7], in test [7] (setting [23]) and in test [7] (setting [24]) were 103% (inactive), 102% and 99.3%, respectively. Moreover, the double positive events in test [10] worked out at 77.3%. Further, the vesicle binding response in test [10] was 227% (inactive).

Values taken from PubChem BioAssay.
